Out of some 69,000 compounds screened, about 8,600 (12%) showed an effect of 50% or more. Shown is part of a subset that was picked to be rich in strong results.
system: Plasmodium berghei; assay: Screen against P. berghei liver stage (PbLuc), transformed with Luciferase, at 10uM; type: functional, HepG2; details: tested at 10 uM

Question: With `CCN1CCOC(CNCc2ccc(OCc3ccccn3)cc2)C1` (centres undefined) as the molecule, how does the INHIBITION read?
Answer: The INHIBITION was 3.5%.

Question: `Cc1ccc(C(NC(=O)CCCN2CCCCC2)C(=O)O)cc1` (centres undefined) was tested. Which INHIBITION did it give?
Answer: Its INHIBITION is -18.9%.

Question: For `CC(C)n1nc(CN2CCCC2=O)c2c1CN(C(=O)c1ccno1)C2`, which INHIBITION is on record?
Answer: Its INHIBITION is 27.5%.

Question: How did the INHIBITION turn out when `O=C(N1CCOCC1)[C@@]12CCO[C@@H]1CCN(C1CCC1)C2` was run?
Answer: Its INHIBITION is 16.8%.

Question: `CN(CCCc1cnn(C)c1)c1nccc(-c2cc(C(=O)O)ccn2)n1` was tested. Which INHIBITION did it give?
Answer: The INHIBITION was 21.2%.

Question: For `Cc1ccnc(CC(C)N(C)c2cc(C3CCNCC3)nc(C)n2)c1` (centres undefined), which INHIBITION is on record?
Answer: The INHIBITION was 36.9%.

Question: With `CCc1nnc2n1CCN(CC(=O)N1CCc3ccccc3C1)C2` as the molecule, how does the INHIBITION read?
Answer: Its INHIBITION is 59.7%.

Question: How did the INHIBITION turn out when `N#CC1COCCN1C(=O)c1ccc2[nH]ccc2c1` (centres undefined) was run?
Answer: The INHIBITION was 19.7%.

Question: With `O=S(=O)(c1cccs1)N1CC[C@H]2[C@H]1CCN2c1ncccn1` as the molecule, how does the INHIBITION read?
Answer: Its INHIBITION is -27%.

Question: Which INHIBITION does the source give for `Cc1n[nH]c(C)c1NC(=O)CN1CCCC1c1noc(C(C)C)n1` (centres undefined) here?
Answer: Its INHIBITION is 14.1%.

Question: With `OCCN1CCN(Cc2coc(-c3ccc(Cl)cc3)n2)CC1` as the molecule, how does the INHIBITION read?
Answer: Its INHIBITION is 11.6%.

Question: With `COc1ncc(C2(O)CCN(Cc3cccc(F)c3F)CC2)c(OC)n1` as the molecule, how does the INHIBITION read?
Answer: Its INHIBITION is 44.1%.

Question: For `CN(C)S(=O)(=O)N1C[C@H]2CC[C@@H](C1)N(Cc1cccc(C#N)c1)C2`, which INHIBITION is on record?
Answer: Its INHIBITION is -6.88%.

Question: For `O=C(NCCn1cccc1)C1CCC(=O)N(C2CCCC2)C1` (centres undefined), which INHIBITION is on record?
Answer: The INHIBITION was 41.2%.

Question: With `CCCc1nnc(N(C)CC2CCN(CC(C)C)C2)o1` (centres undefined) as the molecule, how does the INHIBITION read?
Answer: The INHIBITION was -62.4%.

Question: `Cc1cc(N2CCCC(c3nccnc3N(C)C)C2)ncn1` (centres undefined) was tested. Which INHIBITION did it give?
Answer: Its INHIBITION is 5.25%.

Question: How did the INHIBITION turn out when `CCCn1nccc1NC(=O)CN1CCCC1c1c(C)nn(C)c1C` (centres undefined) was run?
Answer: The INHIBITION was 34.1%.

Question: How did the INHIBITION turn out when `Fc1cnc(N2CCOC3(CCN(Cc4ccsc4)CC3)C2)nc1` was run?
Answer: The INHIBITION was 71.6%.

Question: For `O=C1CNc2ncnc(Nc3cnn(Cc4ccccc4)c3)c2N1`, which INHIBITION is on record?
Answer: The INHIBITION was 34.6%.

Question: How did the INHIBITION turn out when `COCCNC(=O)[C@@H]1CC[C@@H]2[C@@H](CCN2c2ncc(F)cn2)O1` was run?
Answer: Its INHIBITION is 0.734%.

Question: How did the INHIBITION turn out when `CC1CCC(NC(=O)CNC2(c3cccc(Br)c3)CCOCC2)CC1` (centres undefined) was run?
Answer: The INHIBITION was -7.46%.

Question: With `O=C(C[S+]([O-])Cc1cccc(C(F)(F)F)c1)NC1CCCC1` (centres undefined) as the molecule, how does the INHIBITION read?
Answer: The INHIBITION was 21.9%.

Question: `CCc1[nH]n(C)c(=N)c1-c1ccc2c(c1)OCO2` was tested. Which INHIBITION did it give?
Answer: Its INHIBITION is 53.6%.

Question: `OC(CN1CCN(Cc2cccc(F)c2)CC1)C1CC1` (centres undefined) was tested. Which INHIBITION did it give?
Answer: The INHIBITION was -16.5%.

Question: Which INHIBITION does the source give for `CCC1(C)Cc2ccccc2-c2nc(NCCO)nc(O)c21` (centres undefined) here?
Answer: The INHIBITION was 20.9%.

Question: Which INHIBITION does the source give for `CC(C)CN(Cc1ccc(O)c(C(=O)O)c1)Cc1ccccn1` here?
Answer: The INHIBITION was 43.9%.

Question: `Cc1ccc(CN(C)C(=O)CN2CCOC(Cn3cccn3)C2)o1` (centres undefined) was tested. Which INHIBITION did it give?
Answer: Its INHIBITION is 11.6%.

Question: `O=C(c1cnccn1)N1CC[C@@H]2CO[C@@H](CN3CCCC3)[C@@H]2C1` was tested. Which INHIBITION did it give?
Answer: Its INHIBITION is 37.8%.

Question: With `CCN(CC1CCOC1)C(=O)c1ccccc1S(C)(=O)=O` (centres undefined) as the molecule, how does the INHIBITION read?
Answer: Its INHIBITION is 45.7%.

Question: How did the INHIBITION turn out when `O=C(COc1ccc(F)cc1)N1CCCSCC1CN1CCOCC1` (centres undefined) was run?
Answer: Its INHIBITION is 25.3%.

Question: With `Oc1ccc(-c2c(-c3ccccc3)ncn2C2CCNC2)cc1` (centres undefined) as the molecule, how does the INHIBITION read?
Answer: The INHIBITION was 54.5%.

Question: For `O=C(Cc1ccc(Cl)cc1)N1CCC(O)(C(F)(F)F)C1` (centres undefined), which INHIBITION is on record?
Answer: Its INHIBITION is -55%.

Question: `C[C@@H]1CN(S(=O)(=O)c2ccc(F)cc2F)C[C@]1(C)O` was tested. Which INHIBITION did it give?
Answer: Its INHIBITION is 45.6%.

Question: With `O=C(NCc1ccc2c(c1)OCO2)c1ccc(N2CCCCCC2)nc1` as the molecule, how does the INHIBITION read?
Answer: The INHIBITION was -4.99%.

Question: With `Cn1nccc1CNS(=O)(=O)c1cc(F)ccc1Br` as the molecule, how does the INHIBITION read?
Answer: Its INHIBITION is 6.02%.

Question: `O=C(O)c1ccnc2c(Br)cccc12` was tested. Which INHIBITION did it give?
Answer: The INHIBITION was 9.32%.

Question: `CN(C)c1cc2c(nn1)CCN(C(=O)C1COc3ccccc3C1)C2` (centres undefined) was tested. Which INHIBITION did it give?
Answer: The INHIBITION was 20.2%.

Question: With `O=C(c1ccncc1F)N1CC2CC1(C(=O)N1CCCC1)C2` as the molecule, how does the INHIBITION read?
Answer: The INHIBITION was 58%.

Question: For `CC(C)N1CCO[C@H]2CN(C(=O)c3ccsc3)C[C@H]21`, which INHIBITION is on record?
Answer: The INHIBITION was -5.05%.

Question: How did the INHIBITION turn out when `O=C(NCCNc1ncccn1)N1CCN(Cc2cccnc2)CC1` was run?
Answer: The INHIBITION was 57.8%.

Question: With `CCC(O)CN1CCN(C(=O)c2cnc3n[nH]c(C)c3c2)CC1` (centres undefined) as the molecule, how does the INHIBITION read?
Answer: Its INHIBITION is 12.7%.

Question: `CCNC(=O)CN(CC)C(=O)c1cccc(Nc2cnn(C)c2)c1` was tested. Which INHIBITION did it give?
Answer: The INHIBITION was 70.3%.

Question: With `CC(C)c1noc(C[S+]([O-])CC(=O)Nc2ccc(F)c(F)c2)n1` (centres undefined) as the molecule, how does the INHIBITION read?
Answer: The INHIBITION was 51.3%.

Question: How did the INHIBITION turn out when `Cn1cc(CN(C(=O)c2ccc(O)c(Cl)c2)C2CC2)cn1` was run?
Answer: The INHIBITION was 21.3%.

Question: Which INHIBITION does the source give for `OCCN1CCN(CCOCC(F)(F)F)CC1` here?
Answer: Its INHIBITION is 28.3%.

Question: How did the INHIBITION turn out when `Cc1nn(C)c2nc(N(C)CCN(C)C3CCCC3)sc12` was run?
Answer: The INHIBITION was 39.9%.

Question: Which INHIBITION does the source give for `COc1cccc(C(C(=O)O)N2CCSCC2)c1F` (centres undefined) here?
Answer: Its INHIBITION is 17%.

Question: For `CCOc1cc(=O)n2c(c1C(=O)OCc1cccc(C)c1)CCCC2`, which INHIBITION is on record?
Answer: Its INHIBITION is 43.8%.

Question: With `COCCN1C[C@@H]2CC[C@H]1CN(C(=O)CCc1c(C)nn(C)c1C)C2` as the molecule, how does the INHIBITION read?
Answer: The INHIBITION was 27.5%.

Question: How did the INHIBITION turn out when `O=C(CCNC(=O)c1ccoc1)Nc1cc(F)cc(F)c1` was run?
Answer: Its INHIBITION is 54.5%.

Question: Which INHIBITION does the source give for `CNc1nc(C)c(C(=O)N2CCCCC2CN2CCCCCC2)s1` (centres undefined) here?
Answer: Its INHIBITION is 50%.

Question: Which INHIBITION does the source give for `O=C(N[C@@H]1CN(Cc2cccs2)[C@@H]2COC[C@@H]21)C1CCC1` here?
Answer: Its INHIBITION is -0.804%.

Question: For `CN(C)C(=O)CN1C(=O)C[C@@H]2[C@@H]1CCN2Cc1cccc(C#N)c1`, which INHIBITION is on record?
Answer: The INHIBITION was 81.2%.

Question: For `CN(C)c1nc2c(c(N3CCC4(CCCNC4=O)C3)n1)CCCC2` (centres undefined), which INHIBITION is on record?
Answer: The INHIBITION was 42.2%.

From ChEMBL document CHEMBL4513216, “Probing the Open Global Health Chemical Diversity Library for Multistage-Active Starting Points for Next-Generation Antimalarials” (ACS Infect Dis, 2020)
